Experimental data reported in publication PMC4242493, “Sequence specificity incompletely defines the genome-wide occupancy of Myc”.
Whole data set: some 33,000 sequences, median “normalized occupancy” near 0.075, cut for the highest 2% near 0.095. What follows is part of a selection rich in the highest values, with near analogues and random picks from the rest.

Biological target: MaxL homodimer (Homo sapiens, UniProt P61244 1-160)
Experiment: universal protein-binding microarray (PBM); PBS-based mixture, 10 nM His-tagged protein dimer, 2% milk, 200 ng/uL BSA, 50 ng/uL salmon testes DNA, 0.02% TX-100; detection with Alexa 488 anti-His antibody;; high values mean tight binding
Settings: protein: recombinant; tags: C-terminal His-tag (pET21a); chain copies: 2; dsDNA, one strand shown
Summary of the method: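 His-tagged protein dimer at 10 nM was bound to Agilent 4 x 44 K 'all 10-mer' universal arrays and detected with 10 ng/μL fluorophore-conjugated anti-His antibody on a GenePix 4400A, giving an intensity per 8-mer. Binding occupancy normalises each intensity to the top-ranked one.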

Sequence of MaxL homodimer (P61244 whole entry): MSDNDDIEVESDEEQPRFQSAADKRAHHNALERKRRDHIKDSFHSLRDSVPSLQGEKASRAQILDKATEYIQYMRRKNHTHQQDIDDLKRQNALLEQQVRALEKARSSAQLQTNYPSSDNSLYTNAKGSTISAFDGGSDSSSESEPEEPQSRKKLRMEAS

Sequence | binding signal [normalized occupancy]
CACGAGAA | 0.0893
ACGTGCGA | 0.093
CGCATTTC | 0.0783
CTGACTCA | 0.0764
ACCCCATG | 0.102
AATGCTAG | 0.079
ACCATGAG | 0.0976
CACGTCGC | 0.0825
CGCCTCTC | 0.0756
AGTCACAG | 0.0732
AATAACAA | 0.0746
GACATGTA | 0.0884
AAGTGGAA | 0.072
ACCAGAAC | 0.0763
GATGATAA | 0.078
ACATGCCC | 0.099
AAATGCGA | 0.0758
CCGAGAGA | 0.0728
AAAGCGTG | 0.11
AAGCATCC | 0.0817
CTGACTAA | 0.0729
AAACGTGG | 0.123
TGTAACAA | 0.0771
ACATGGTG | 0.0914
AACGCATG | 0.121

Sequence | binding signal [normalized occupancy]
CATGCGGG | 0.121
CCATGCCA | 0.0875
CACGCTGA | 0.115
ACTTGTGC | 0.0751
TATGCGCA | 0.0804
ACCATCCT | 0.0757
CACGGCAC | 0.078
CACATGTC | 0.159
ATGACATA | 0.0825
AGACGTTA | 0.0775
ACGCATAC | 0.0842
CAACCGTA | 0.0753
CATGTTTA | 0.0975
ACCTTTAA | 0.0744
CAGCGTGC | 0.118
ATGCGGAG | 0.0844
GACGCTTA | 0.0768
AATGCGGG | 0.0799
TCATTGCA | 0.0829
CGACCTCG | 0.0723
CCACATTC | 0.0852
ATCGTGGA | 0.084
ACGCATGA | 0.102
TATATGCA | 0.0896
CACTTCGC | 0.0739

Sequence | binding signal [normalized occupancy]
CCACCTGC | 0.0984
CAAATGAG | 0.0793
GTAAATCA | 0.0784
ATGAGGGA | 0.0908
AAGCAACG | 0.0753
AATTACGA | 0.0775
TCGTGCCA | 0.0874
CAGATAAA | 0.078
CCCCTTTC | 0.0738
CGGCATCA | 0.0791
CTATGTAC | 0.0847
ACAGAAGA | 0.0734
AATTTTTG | 0.0733
ACGCCGCT | 0.0763
AGGCTTTA | 0.0758
CATGTGCG | 0.181
GGCATGGA | 0.0929
ACGCGCCT | 0.0828
ACAAAGGG | 0.0742
GAGATGGA | 0.0798
GTGTGTTA | 0.0835
GACGCTAC | 0.0742
ACTGCGGA | 0.0741
CCCGCGCC | 0.0733
CATGGTAG | 0.0879

Sequence | binding signal [normalized occupancy]
CCGTGCTC | 0.0737
AGTATCAA | 0.0766
CATGAGTC | 0.091
AACTCCAG | 0.0726
GCCACCCC | 0.0827
CTCATGAA | 0.0856
ATGTACAA | 0.0815
ATGCAATG | 0.08
CCATGGCG | 0.0768
GATTGGGA | 0.076
GATGCTCA | 0.0734
GATGTAGA | 0.0799
ATTGAAAT | 0.0772
CAAGCGTG | 0.104
ACCGCATG | 0.146
ACGACGTA | 0.0786
ATTGGAAC | 0.076
CCATATCG | 0.083
ACAATGTG | 0.0995
TACCTTGA | 0.0849
ACTCACTC | 0.0763
AGTATGCG | 0.077
AAATAGCA | 0.0843
GAATGGTA | 0.08
ATATGCTC | 0.0928

Sequence | binding signal [normalized occupancy]
CAACGTGC | 0.122
AAGAAGGA | 0.0794
ATGCATGA | 0.0997
GCATACCA | 0.0835
GCATGGGA | 0.0967
GCGTGAGC | 0.091
ACCACGAA | 0.0771
ACAGCACG | 0.0906
AGGTGTAT | 0.0924
ACCCGTCA | 0.0779
AATCGTAC | 0.0751
CAAACCTC | 0.0765
AAACATGT | 0.0983
CGTACTGA | 0.0729
ATAACGTC | 0.0773
ACGTTCCC | 0.0819
GGTTTGTA | 0.0749
GGCATGAA | 0.081
ACGAGGTC | 0.0849
CCGTGCAG | 0.0778
AATGCCGC | 0.0765
CACGCGAG | 0.111
ACCACCTG | 0.106
ACGTGGAA | 0.108
AAGTCATT | 0.0758

Sequence | binding signal [normalized occupancy]
ATTCCAAT | 0.0727
GATGTGGC | 0.0839
GATATGGC | 0.0846
AAATGCAT | 0.079
GATGGCCA | 0.0755
AAGCATGC | 0.118
ATAGCGTG | 0.104
CATGCATG | 0.121
CGCATCAG | 0.0761
ACATTTTG | 0.0837
CACGTGGC | 0.837
CATTGGCG | 0.0762
GGACGTTA | 0.0789
TATGAATA | 0.0823
AAGCGCGT | 0.0758
GGTGTTCA | 0.0754
CACGCTAG | 0.0976
CCCTCCTC | 0.0734
ATCGCATA | 0.082
CACCATGG | 0.0885
CATGGTCA | 0.0991
GAGTCAGC | 0.0763
AACAGGTG | 0.102
GATGCACA | 0.0921
ACGCCATA | 0.0812

Sequence | binding signal [normalized occupancy]
ACACGTGT | 0.545
AACGGTTG | 0.0768
ACGTGCCG | 0.0929
ATCATGTA | 0.0811
CCTGTGAG | 0.0762
CAACTTAG | 0.0721
CCCCACGA | 0.0848
ATAACGTG | 0.113
ATGAGAAA | 0.0743
ACACATCT | 0.0851
GTGGACGA | 0.0753
AAACGTGA | 0.099
TCGTGGAA | 0.0835
CATGAGGG | 0.109
CATGCGGC | 0.121
AAACATGA | 0.0907
ATGCATGG | 0.0969
AGTAGGAT | 0.076
CACAGGTG | 0.0857
CGCCATCC | 0.077
AAACGCGA | 0.0771
ACGTTGAC | 0.0793
CATATTGA | 0.0806
AGCACGCA | 0.0909
CCGCATCA | 0.0853
